From PubChem BioAssay (Tox21)
Inconclusive results are not listed. Calls of active or inactive are those of the source. Unless noted, calls come from the whole dose curve; as a rule, active = well fitted curve in the direction sought with a large enough effect in the repeat runs; inconclusive = weak or mixed curves; inactive = no such curve, though single readings can be large; an effect the other way counts as inactive or inconclusive.

Experiments:
[1] = molecular target: Thyrotropin receptor (Homo sapiens) (UniProt P16473); test: qHTS assay to identify small molecule agonists of the thyroid stimulating hormone receptor (TSHR) signaling pathway (AID 1224843; calls by dose curve; note: nearly all actives have a fitted effect of over 45% in size)
Chain of Thyrotropin receptor (Homo sapiens) (P16473 whole entry, looked up): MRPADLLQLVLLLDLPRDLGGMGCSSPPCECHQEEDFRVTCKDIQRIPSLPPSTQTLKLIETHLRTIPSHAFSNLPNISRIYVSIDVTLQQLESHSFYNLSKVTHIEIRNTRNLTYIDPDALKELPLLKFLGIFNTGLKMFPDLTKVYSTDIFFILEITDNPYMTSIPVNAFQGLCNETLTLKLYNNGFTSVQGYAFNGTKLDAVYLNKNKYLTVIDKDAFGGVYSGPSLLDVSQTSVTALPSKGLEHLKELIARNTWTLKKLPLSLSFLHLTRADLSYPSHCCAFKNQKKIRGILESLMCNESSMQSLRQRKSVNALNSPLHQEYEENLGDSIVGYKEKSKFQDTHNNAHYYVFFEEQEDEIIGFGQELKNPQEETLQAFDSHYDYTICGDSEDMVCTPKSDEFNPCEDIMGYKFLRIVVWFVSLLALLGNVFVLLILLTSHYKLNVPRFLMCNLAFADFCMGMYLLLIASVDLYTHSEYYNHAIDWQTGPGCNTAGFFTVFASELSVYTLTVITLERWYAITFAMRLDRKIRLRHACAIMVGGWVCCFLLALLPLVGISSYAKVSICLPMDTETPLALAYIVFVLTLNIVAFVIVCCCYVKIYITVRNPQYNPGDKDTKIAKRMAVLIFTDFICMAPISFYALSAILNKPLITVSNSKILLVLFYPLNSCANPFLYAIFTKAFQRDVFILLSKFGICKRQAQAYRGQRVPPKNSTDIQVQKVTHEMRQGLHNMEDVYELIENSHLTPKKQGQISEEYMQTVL
How it was run: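 A cell-based cAMP HTRF format was run in TSHR-transfected HEK293 cells, 800 per well. Treatment: 30 min, room temperature. Detection: 1 h with labelled cAMP and anti-cAMP cryptate. Concentration-response over 15 points, three replicates.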

[2] = qHTS assay to identify small molecule agonists of the hypoxia (HIF-1) signaling pathway - cell viability counter screen (AID 1224844; calls by dose curve; note: nearly all actives have a fitted effect of over 50% in size)
How it was run: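 Same wells as the HIF-1 reporter screen; ME-180 cells carrying HRE-bla, 17 hr treatment at 37C; CellTiter-Glo luminescence read after 30 min at room temperature.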

[3] = qHTS assay to identify small molecule agonists of H2AX (AID 1224845; active = well fitted activation curve with a large enough effect in the signal ratio in the repeat runs, not every such curve was filed as active; the % refers to the signal ratio)
How it was run: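 Phospho-H2AX Ser139 measured by HTRF (ex 320 nm; em 665 and 620 nm) after 24 hr antibody incubation. Compounds, 15 concentrations, 0.76% DMSO, were applied to CHO-K1 cells for 3hr at 37C before lysis.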

[4] = qHTS assay to identify small molecule agonists of the hypoxia (HIF-1) signaling pathway (AID 1224846; active = well fitted activation curve with a large enough effect in the signal ratio in the repeat runs, not every such curve was filed as active; the % refers to the signal ratio)
How it was run: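 In ME-180 cells bearing an HRE-bla construct, 17 h treatment with DMSO-dissolved compounds at 37C was followed by CCF4-AM loading to quantify reporter induction.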

[5] = qHTS assay to identify small molecule agonists of H2AX - cell viability counter screen (AID 1224847; calls by dose curve; note: top concentration of the series differs between compounds; nearly all actives have a fitted effect of over 30% in size)
How it was run: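 Compounds tested at 15 concentrations were incubated 3 hr at 37C with wild-type CHO-K1 cells; cellular ATP-based luminescence (CellTiter-Glo) indicated viability.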

[6] = qHTS RealTime-Glo MT Cell Viability Assay in HepG2 cells - 24 hour (AID 1224867); note: nearly all actives have a fitted effect of over 50% in size
How it was run: (§1)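 Cell number in HepG2 cultures estimated from NanoLuc luminescence generated by metabolic reduction of a prosubstrate by living cells. The homogeneous, nonlytic format allowed repeated reads at 0, 8, 16, 24, 32 and 40 h of compound exposure.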

[7] = qHTS RealTime-Glo MT Cell Viability Assay in HEK293 cells - 32 hour (AID 1224868); note: top concentration of the series differs between compounds; nearly all actives have a fitted effect of over 50% in size
How it was run: (§2)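 Homogeneous bioluminescent viability format in HEK293 cells (600 cells/well). Following 5 h at 37 C/5% CO2, 23 nL compound was pintooled; the signal was measured repeatedly during 40 h incubation.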

[8] = A CellTox Green Cytotoxicity Assay to monitor cytotoxicity in HEK293 cells - 0 hour (AID 1224869); note: nearly all actives have a fitted effect of over 50% in size
How it was run: (§3)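 Homogeneous no-lysis format: HEK293 cell suspension mixed with CellTox Green reagent, seeded, incubated 5 h at 37 C/5% CO2, then dosed by pintool with compound in DMSO.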

[9] = qHTS RealTime-Glo MT Cell Viability Assay in HepG2 cells - 40 hour (AID 1224870); note: nearly all actives have a fitted effect of over 50% in size
How it was run: (§4)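 Real-time viability: cells seeded at 600 per well together with NanoLuc and cell-permeant prosubstrate, compounds added after 5 h incubation. Luminescence tracked at 0, 8, 16, 24, 32 and 40 h of exposure.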

[10] = A CellTox Green Cytotoxicity Assay to monitor cytotoxicity in HEK293 cells - 40 hour (AID 1224871); note: nearly all actives have a fitted effect of over 45% in size
How it was run: as §3

[11] = qHTS RealTime-Glo MT Cell Viability Assay in HEK293 cells - 16 hour (AID 1224872)
How it was run: as §2

[12] = qHTS RealTime-Glo MT Cell Viability Assay in HepG2 cells - 8 hour (AID 1224873); note: nearly all actives have a fitted effect of over 55% in size
How it was run: as §4

[13] = qHTS RealTime-Glo MT Cell Viability Assay in HEK293 cells - 40 hour (AID 1224874); settings: RealTime-Glo luminescence; max response: active compounds read low; note: nearly all actives have a fitted effect of over 50% in size
How it was run: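 Measured as luminescence from the same continuously cultured HEK293 wells at successive time points (0, 8, 16, 24, 32, 40 h) after compound addition. Reagent present from seeding; dosing at 5 h; incubation 37 C.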

[14] = A CellTox Green Cytotoxicity Assay to monitor cytotoxicity in HEK293 cells - 24 hour (AID 1224875); note: nearly all actives have a fitted effect of over 45% in size; note: potency is the fitted concentration of half-maximal effect; for activity change: series mostly up to about 77 µM
How it was run: as §3

[15] = A CellTox Green Cytotoxicity Assay to monitor cytotoxicity in HepG2 cells - 16 hour (AID 1224876); note: nearly all actives have a fitted effect of over 45% in size
How it was run: (§5)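 Fluorescent DNA-binding dye, 600 HepG2 cells/well, 5 h preincubation then compound in DMSO; same plates read at 0–40 h, 37 C.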

[16] = qHTS RealTime-Glo MT Cell Viability Assay in HepG2 cells - 32 hour (AID 1224877); note: nearly all actives have a fitted effect of over 55% in size
How it was run: as §1

[17] = A CellTox Green Cytotoxicity Assay to monitor cytotoxicity in HepG2 cells - 40 hour (AID 1224879); note: nearly all actives have a fitted effect of over 40% in size
How it was run: as §5

[18] = A CellTox Green Cytotoxicity Assay to monitor cytotoxicity in HepG2 cells - 24 hour (AID 1224878); note: nearly all actives have a fitted effect of over 45% in size
How it was run: as §5
% is set by controls: 0 for no effect and ±100 for the full control effect.

OCc1ccccc1O
inactive: Potency [1] | Potency [2] | Potency [3] | outcome [4] | Potency [5] | Potency [6] | Potency [7] | Potency [8] | Potency [9] | Potency [10] | Potency [11] | outcome [12] | max response [13] -16.1% | Potency [14] | Potency [15] | Potency [16] | Potency [17]

NCCCN1CCN(CCCN)CC1
inactive: Potency [1] | Potency [2] | Potency [3] | outcome [4] | Potency [5] | Potency [6] | Potency [7] | Potency [8] | Potency [10] | Potency [11] | outcome [12] | max response [13] 6.33% | Potency [14] | Potency [15] | Potency [16]

CC(C)C(=O)OCC(C)(C)C(O)C(C)C (stereo not given)
inactive: Potency [1] | Potency [2] | Potency [3] | outcome [4] | Potency [5] | Potency [6] | Potency [7] | Potency [8] | Potency [9] | Potency [10] | Potency [11] | outcome [12] | max response [13] 8.54% | Potency [14] | Potency [15] | Potency [16] | Potency [18] | Potency [17]

CN1CCN(c2c(F)cc3c(=O)c(C(=O)O)cn(CCF)c3c2F)CC1
active: Potency [14] 5.35 µM
inactive: Potency [1] | Potency [2] | Potency [3] | outcome [4] | Potency [5] | Potency [6] | Potency [7] | Potency [8] | Potency [11] | outcome [12] | max response [13] 10.4% | Potency [15] | Potency [16] | Potency [18] | Potency [17]

C=CC1CO1 (stereo not given)
inactive: Potency [1] | Potency [2] | Potency [3] | outcome [4] | Potency [5] | Potency [6] | Potency [7] | Potency [8] | Potency [9] | Potency [11] | outcome [12] | max response [13] 6.13% | Potency [14] | Potency [15] | Potency [16] | Potency [18] | Potency [17]

CC1=C(O)C(=O)OC1C (stereo not given)
inactive: Potency [1] | Potency [2] | Potency [3] | outcome [4] | Potency [5] | Potency [6] | Potency [7] | Potency [9] | Potency [10] | Potency [11] | outcome [12] | max response [13] 1.31% | Potency [14] | Potency [15] | Potency [16] | Potency [17]

CC(C)Nc1nc(N)nc(Cl)n1
inactive: Potency [1] | Potency [2] | Potency [3] | outcome [4] | Potency [5] | Potency [6] | Potency [7] | Potency [8] | Potency [9] | Potency [11] | outcome [12] | max response [13] 10.6% | Potency [14] | Potency [15] | Potency [16] | Potency [18] | Potency [17]

CCCC1CCC(=O)O1 (stereo not given)
inactive: Potency [1] | Potency [2] | Potency [3] | outcome [4] | Potency [5] | Potency [6] | Potency [7] | Potency [8] | Potency [9] | Potency [11] | outcome [12] | max response [13] 4.54% | Potency [14] | Potency [15] | Potency [16] | Potency [18] | Potency [17]

C/C(=N\O)[C@@H](C)NCC(C)(C)CN[C@H](C)/C(C)=N/O
inactive: Potency [1] | Potency [2] | Potency [3] | outcome [4] | Potency [5] | Potency [6] | Potency [7] | Potency [8] | Potency [9] | Potency [10] | Potency [11] | outcome [12] | max response [13] 0.121% | Potency [14] | Potency [15] | Potency [16] | Potency [18] | Potency [17]

C[C@@H]1CN(c2c(F)c(N)c3c(=O)c(C(=O)O)cn(C4CC4)c3c2F)C[C@H](C)N1
inactive: activation [1] 4.51% [at 19 µM] | activity change, negative = cytotoxicity [2] -0.675% [at 15.8 µM] | activation (H2AX phosphorylation) [3] 0.193% [at 31.6 µM] | activation [4] 0.203% [at 15.8 µM] | activity change, negative = cytotoxicity [5] 2.57% [at 31.6 µM] | activity change, negative = cytotoxicity [6] 2.81% [at 15.8 µM] | activity change, negative = cytotoxic [7] -1.37% [at 15.8 µM] | cytotoxicity [8] 8.42% [at 15.8 µM] | activity change, negative = cytotoxic [9] -0.442% [at 15.8 µM] | activity change, negative = cytotoxicity [11] -1.59% [at 15.8 µM] | viability change, negative = cytotoxic [12] 0.974% [at 15.8 µM] | max response [13] -0.345% | activity change [14] 0.48% [at 15.8 µM, active compounds read high] | cytotoxicity increase [15] -2.88% [at 15.8 µM] | activity change, negative = cytotoxic [16] 1.06% [at 15.8 µM] | cytotoxicity [18] -3.54% [at 15.8 µM] | cytotoxicity increase [17] -1.78% [at 15.8 µM]

Nc1ccc2ccccc2c1S(=O)(=O)O
inactive: Potency [1] | Potency [2] | Potency [3] | outcome [4] | Potency [5] | Potency [6] | Potency [7] | Potency [8] | Potency [9] | Potency [10] | Potency [11] | outcome [12] | max response [13] -4.03% | Potency [14] | Potency [15] | Potency [16] | Potency [17]

CCN(CC)CCNC(=O)COc1ccc(Cl)cc1
inactive: Potency [1] | Potency [2] | Potency [3] | outcome [4] | Potency [5] | Potency [6] | Potency [7] | Potency [8] | Potency [9] | Potency [10] | Potency [11] | outcome [12] | max response [13] 2.3% | Potency [14] | Potency [16] | Potency [17]

C=CCCCCCCCCO
inactive: Potency [1] | Potency [2] | Potency [3] | outcome [4] | Potency [5] | Potency [6] | Potency [7] | Potency [8] | Potency [9] | Potency [11] | outcome [12] | max response [13] -15.3% | Potency [15] | Potency [16]

Cc1cc(NS(=O)(=O)c2ccc(N)cc2)nc(C)n1
inactive: Potency [1] | Potency [2] | Potency [3] | outcome [4] | Potency [5] | Potency [6] | Potency [7] | Potency [8] | Potency [9] | Potency [10] | Potency [11] | outcome [12] | max response [13] -0.863% | Potency [14] | Potency [16]
